A selection: hits, their analogues and other compounds. The true share with any hit is near 7.6%.
SW480 rereplic = induces DNA re-replication in SW480 colon adenocarcinoma cells; SW480 DNA re-replication, Hoechst DNA content imaging, 48 h; Potency, µM (series often up to 46.1 µM), for inactives: at the highest dose re-replication activation, actives largely listed as activators; hit rate 1.8% among 340,000; further: potency means the concentration at half of the fitted maximal effect; % of control where 0% means no effect; nearly all actives have a fitted effect of over 55% in size
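Image-based DNA-content assay: after two days of treatment, nuclei were labelled with the DNA dye Hoechst and imaged, and hits were compounds raising the count of nuclei showing high fluorescence intensity.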
KCNH2 WT inh = blocks the wildtype human KCNH2 potassium channel; activity change, % at 1.84 µM; U2OS, BacMam KCNH2, thallium flux FluxOr; active compounds read low; Q12809; hit rate 0.37% among 340,000;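 active means maximum activity change below -70%; inconclusive means maximum activity change between -70% and -50%; inactive means maximum activity change above -50%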; further: on the % scale 0 is the no-effect control and ±100 the full control effect
Target sequence (Q12809 whole entry, looked up): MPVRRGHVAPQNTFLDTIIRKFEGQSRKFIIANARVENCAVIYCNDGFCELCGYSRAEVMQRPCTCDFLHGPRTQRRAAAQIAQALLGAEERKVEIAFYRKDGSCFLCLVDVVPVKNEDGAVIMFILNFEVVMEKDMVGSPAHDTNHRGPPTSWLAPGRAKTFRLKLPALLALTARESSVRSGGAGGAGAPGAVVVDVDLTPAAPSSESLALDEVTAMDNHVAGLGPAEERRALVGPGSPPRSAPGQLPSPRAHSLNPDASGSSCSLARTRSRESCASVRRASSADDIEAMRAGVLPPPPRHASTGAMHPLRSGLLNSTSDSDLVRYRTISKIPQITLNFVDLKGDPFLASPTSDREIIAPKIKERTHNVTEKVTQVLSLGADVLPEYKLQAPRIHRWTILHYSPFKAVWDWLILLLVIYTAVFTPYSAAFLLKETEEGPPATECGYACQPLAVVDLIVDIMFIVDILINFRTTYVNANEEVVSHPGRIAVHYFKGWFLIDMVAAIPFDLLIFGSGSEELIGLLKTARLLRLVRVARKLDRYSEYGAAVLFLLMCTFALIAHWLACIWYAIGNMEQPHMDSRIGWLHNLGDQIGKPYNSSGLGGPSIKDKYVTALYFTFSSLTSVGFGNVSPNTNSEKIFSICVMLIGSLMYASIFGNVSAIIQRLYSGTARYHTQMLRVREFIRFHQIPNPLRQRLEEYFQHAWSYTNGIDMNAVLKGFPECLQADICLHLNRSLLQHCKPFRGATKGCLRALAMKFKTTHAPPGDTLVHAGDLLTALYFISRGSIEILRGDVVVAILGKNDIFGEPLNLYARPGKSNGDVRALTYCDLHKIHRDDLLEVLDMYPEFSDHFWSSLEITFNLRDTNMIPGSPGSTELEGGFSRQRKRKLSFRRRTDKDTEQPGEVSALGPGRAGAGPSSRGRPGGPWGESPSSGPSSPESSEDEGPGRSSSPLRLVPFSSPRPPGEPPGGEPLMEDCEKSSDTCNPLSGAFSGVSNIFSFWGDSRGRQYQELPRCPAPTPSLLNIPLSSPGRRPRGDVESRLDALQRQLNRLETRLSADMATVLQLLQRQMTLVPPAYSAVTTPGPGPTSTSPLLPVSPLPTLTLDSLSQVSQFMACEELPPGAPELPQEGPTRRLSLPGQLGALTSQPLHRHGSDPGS
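U2OS cells transduced with wild-type KCNH2 virus are loaded with FluxOr dye for 45 min, and thallium flux is measured in kinetic reads before and after stimulation buffer. Rate constants are normalized to DMSO controls.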
MCF10A rerep = inducers of DNA re-replication in MCF 10A breast cells; MCF 10A DNA re-replication, Hoechst nuclear intensity, 48 h; Potency, µM (titrated, usually from 46.1 µM), for the others: at the highest dose activity, positive = re-replication, actives largely listed as activators; hit rate 2.9% among 350,000; AID 624296; further: potency means the concentration at half of the fitted maximal effect; % of control where 0% means no effect; nearly all actives have a fitted effect of over 50% in size
KB-3-1 tox = KB-3-1 parental cell cytotoxicity; hit rate 1.4% among 400,000; AID 1347075; Potency, µM (titrated, usually from 46.1 µM), most hits filed as cytotoxic; KB-3-1 viability, CellTiter-Glo ATP luminescence, 72 h; further: potency means the concentration at half of the fitted maximal effect; on the % scale 0 is the no-effect control and ±100 the full control effect; nearly all actives have a fitted effect of over 60% in size
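Here the drug-naive KB-3-1 line serves as comparator for MDR sub-line selectivity; cells received compound titrations, 72 h at 37 °C, then CellTiter-Glo readout.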
KB-V1 cytotox = KB-V1 MDR subline cytotoxicity. KB-V1 MDR cells viability, CellTiter-Glo, 72 h. Potency, µM (doses to about 46.1 µM), usual class: cytotoxic. hit rate 3.4% among 400,000. AID 1347076; further: potency means the concentration at half of the fitted maximal effect; on the % scale 0 is the no-effect control and ±100 the full control effect; nearly all actives have a fitted effect of over 60% in size
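Drug-selected KB-V1 cells, grown in DMEM lacking phenol red with 10% FBS, receive compound titrations; after three days at 37 degrees C, surviving cell ATP is quantified by CellTiter-Glo luminescence and responses normalized and curve-fitted.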
KCNH2 3.1 inh = KCNH2 3.1 (human) potassium channel inhibition. activity change, % (tested at about 1.8 µM). hit rate 0.95% among 340,000. U2OS KCNH2 3.1, thallium flux FluxOr; active compounds read low;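 active means maximum activity change below -70%; inconclusive means maximum activity change from -70% to -50%; inactive means maximum activity change above -50%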;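 further: thallium influx rate constant from kinetic fluorescence after stimulation buffer; on the % scale 0 is the no-effect control and ±100 the full control effect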
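Normalized rate constant (relative to positive and negative DMSO controls) derived from a 2 min kinetic fluorescence read after stimulation; U2OS cells expressing the 3.1 isoform via virus at 1.77 x 10^8 /mL.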
An asterisk follows results filed as active. Unless noted, the call rests on the fitted dose curve; in most records, active means well fitted curve in the direction sought with a large enough effect; inconclusive means small, poorly fitted or top-dose-only effect, or another doubt; inactive means no such curve, though single readings can be large; an effect the other way counts as inactive or inconclusive.

Results for CC(C)NC(=O)C1(C)CCN1C(=O)C1(c2ccccc2)CCCC1 (stereo not drawn) ?
KB-3-1 tox: inactive; KB-V1 cytotox: inactive

How did Cc1cc(NS(=O)(=O)c2cn(C)nc2C)no1 do in these assays?
SW480 rereplic: -3%; KCNH2 WT inh: -135*; MCF10A rerep: -1%; KB-3-1 tox: inactive; KB-V1 cytotox: inactive; KCNH2 3.1 inh: -2

What do the screens show for `C#CC[N+](C)(C)CCCCCCCCCC`?
SW480 rereplic: 21µM*; KCNH2 WT inh: -5; MCF10A rerep: inconclusive; KB-3-1 tox: 3.7µM*; KB-V1 cytotox: inactive; KCNH2 3.1 inh: 2

What do the screens show for `Cc1nc(SCC(=O)N2CCN(c3ccccc3)CC2)c2oc3ccccc3c2n1`?
SW480 rereplic: -6%; KCNH2 WT inh: -13; MCF10A rerep: inconclusive; KB-3-1 tox: inactive; KB-V1 cytotox: 21µM*; KCNH2 3.1 inh: 5

Results for S=C(Nc1ccccc1Cl)N1CCN(c2ccccn2)CC1 ?
SW480 rereplic: -5%; KCNH2 WT inh: -3; MCF10A rerep: 2%; KB-3-1 tox: inactive; KB-V1 cytotox: inactive; KCNH2 3.1 inh: 4

How did CC(C)(C)OC(=O)CNC(=O)c1nc[nH]c1C(=O)N1CCc2ccccc2C1 do in these assays?
SW480 rereplic: -1%; KCNH2 WT inh: 7; MCF10A rerep: 2%; KB-3-1 tox: inactive; KB-V1 cytotox: inactive; KCNH2 3.1 inh: -71*

How did Cc1nn(C)c2ncc(C(N)=O)c(Oc3cccnc3)c12 do in these assays?
SW480 rereplic: -1%; KCNH2 WT inh: -6; MCF10A rerep: 1%; KB-3-1 tox: inactive; KB-V1 cytotox: inactive; KCNH2 3.1 inh: 9

Results for CN1CCN(c2ccc([N+](=O)[O-])cc2C(=O)c2ccc(Cl)cc2)CC1 ?
SW480 rereplic: 8.2µM*; KCNH2 WT inh: -4; MCF10A rerep: 12µM*; KB-3-1 tox: 2.3µM*; KB-V1 cytotox: 4.6µM*; KCNH2 3.1 inh: inconclusive

Results for CCCCCc1c(-c2ccccc2F)ncn1CCc1ccccc1OC ?
KB-3-1 tox: inconclusive; KB-V1 cytotox: 18µM*

How did COc1ccc(CCNC(=O)c2ccc(Br)cc2)cc1 do in these assays?
SW480 rereplic: 16%; KCNH2 WT inh: 5; MCF10A rerep: 4%; KB-3-1 tox: inactive; KB-V1 cytotox: inactive; KCNH2 3.1 inh: -1

What do the screens show for `CC(/C=N/NC(=O)c1nnn(-c2nonc2N)c1CN1CCCCC1)=C\c1ccccc1`?
SW480 rereplic: inconclusive; KCNH2 WT inh: 44; MCF10A rerep: 7.3µM*; KB-3-1 tox: inconclusive; KB-V1 cytotox: inactive; KCNH2 3.1 inh: inconclusive

How did Cc1ccc(NC(=O)CSc2nc3ccccc3nc2N2CCOCC2)c(C)c1 do in these assays?
SW480 rereplic: 10%; KCNH2 WT inh: 0; MCF10A rerep: 34%; KB-3-1 tox: inconclusive; KB-V1 cytotox: inactive; KCNH2 3.1 inh: 7

What do the screens show for `CCOc1ccc2nc(N3CCCC(C(=O)Nc4ccc(Br)c(C)c4)C3)sc2c1` (stereo not drawn)?
KB-3-1 tox: inactive; KB-V1 cytotox: inactive

Results for COc1cc(/C=N/NC(=O)CCn2c3ccccc3c3ccccc32)cc(OC)c1OC ?
SW480 rereplic: 5%; KCNH2 WT inh: -1; MCF10A rerep: 1%; KB-3-1 tox: inactive; KB-V1 cytotox: 4.6µM*; KCNH2 3.1 inh: 21

How did CC1=NN(C(=O)c2ccc(Cn3nc(C)cc3C)o2)C(O)(C(F)(F)F)C1 (stereo not drawn) do in these assays?
SW480 rereplic: 3.7µM*; KCNH2 WT inh: -18; MCF10A rerep: 2.3µM*; KB-3-1 tox: inactive; KB-V1 cytotox: inactive; KCNH2 3.1 inh: -2

How did COc1cc2c(cc1NCc1ccccn1)oc1ccccc12 do in these assays?
SW480 rereplic: 3%; KCNH2 WT inh: -6; MCF10A rerep: 23µM*; KB-3-1 tox: inactive; KB-V1 cytotox: inactive; KCNH2 3.1 inh: 22

Source: PubChem (National Center for Advancing Translational Sciences (NCATS))
